TLR4-MyD88 BLA = TLR4-MyD88 interaction inhibition in cells; O00206+Q99836; HeLa CL3-4 TLR4/MyD88 BLA complementation, FRET ratio; inhibition, % at 8.4 µM; 0.18% of 200,000 active; in the data active = inhibition above about 25%;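 note: 0% = vehicle and 100% = reference inhibitor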
NPR1 activator = GC-A (human) enzyme activation; 0.14% of 370,000 active; activation, % at 10 µM; P16066; HEK293 GC-A cells, cGMP TR-FRET, EC30 ANP; 0% at EC30 ANP, 100% saturating ANP; AID 1671463; in the data active = activation above about 40%
Neddylation inh = cullin neddylation inhibition; inhibition, % at 25 µM; 0.58% of 360,000 active; P61081+Q13564; TR-FRET cullin neddylation, biochemical; AID 651699; in the data active = inhibition above about 36%
NOD2 RIPK2 PPI = NOD2-RIPK2 protein interaction inhibition; inhibition, % at 4.98 µM; CHO BLA complementation NOD2-RIPK2, CCF4 ratio; 0.38% of 360,000 active; O43353; in the data active = inhibition above about 21%;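 note: 0% = vehicle only and 100% = reference blocker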
Target sequence (O43353 whole entry, looked up): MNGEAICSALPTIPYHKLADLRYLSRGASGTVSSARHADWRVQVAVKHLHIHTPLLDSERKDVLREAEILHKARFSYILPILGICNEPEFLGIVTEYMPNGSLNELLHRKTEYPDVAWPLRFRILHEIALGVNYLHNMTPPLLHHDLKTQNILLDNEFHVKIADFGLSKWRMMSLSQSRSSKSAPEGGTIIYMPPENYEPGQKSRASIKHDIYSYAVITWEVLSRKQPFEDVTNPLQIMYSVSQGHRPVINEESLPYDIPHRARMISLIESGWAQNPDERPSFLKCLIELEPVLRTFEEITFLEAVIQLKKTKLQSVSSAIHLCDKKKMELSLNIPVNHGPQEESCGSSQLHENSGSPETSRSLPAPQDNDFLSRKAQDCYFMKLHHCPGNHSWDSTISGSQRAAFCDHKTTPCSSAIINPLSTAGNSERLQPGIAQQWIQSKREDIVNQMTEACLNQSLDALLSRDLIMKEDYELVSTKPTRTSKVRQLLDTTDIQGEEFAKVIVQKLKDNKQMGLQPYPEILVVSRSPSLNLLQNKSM
GC-B act = GC-B (human) receptor activation | P20594 | HEK293-GC-B cells, CNP EC30, cGMP TR-FRET; 0% at EC30 CNP, 100% saturating CNP | activation, % at 10 µM | 0.11% of 370,000 active;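 active = activation at 10 µM reaching about 35% in either raw or pattern-adjusted values, limit read from the data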
TLR9-MyD88 block = TLR9-MyD88 interaction inhibition. Q9NR96+Q99836. inhibition, % at 4.98 µM. CHO BLA complementation TLR9-MyD88, CCF4 FRET ratio. 0.21% of 340,000 active;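 active = inhibition above the mean over all tested compounds plus 3 SD, cut at about 21% in these data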;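 note: 0% = DMSO only wells and 100% = clavulanate BLA inhibitor control wells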
Neddyl conf = confirmation of human cullin neddylation inhibitors; shares compounds with Neddylation inh; TR-FRET cullin neddylation biochemical assay; calls only at 25 µM; 13% of 1,800 active; AID 652217; in the data active = inhibition above about 40%;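 note: neddylation substrate is the cullin 1 ring ligase complex with SKP2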
Starred values were filed as active, the others as inactive. Shown are actives, neighbours in structure and some others; about 1.2% of the full set was active somewhere.

How did COC(=O)COc1ccc2cc(-c3ccccc3)c(=O)oc2c1 do in these assays?
NPR1 activator: 43*; Neddylation inh: -29; NOD2 RIPK2 PPI: 5; GC-B act: 11; TLR9-MyD88 block: 10

What do the screens show for `O=C(N[C@H](Cc1ccccc1)C(=O)NCc1ccco1)[C@H]1O[C@@H](n2ccc(=O)[nH]c2=O)[C@H](O)[C@@H]1O`?
NPR1 activator: 2; GC-B act: 6

Results for CCOc1ccc(S(=O)(=O)Nc2ccccc2C(=O)NCc2ccco2)cc1 ?
TLR4-MyD88 BLA: 10; NPR1 activator: -3; Neddylation inh: 45*; NOD2 RIPK2 PPI: -1; GC-B act: 0; TLR9-MyD88 block: -1; Neddyl conf: inactive

What do the screens show for `O=C(O)C1(Nc2ccc(Cl)cc2)CCCC1`?
NPR1 activator: 1; Neddylation inh: -6; NOD2 RIPK2 PPI: -1; GC-B act: 3; TLR9-MyD88 block: 4

How did CCCCCCCCNC(=O)C1CSCCS(=O)(=O)N1Cc1ccc(F)cc1 (configuration not stated) do in these assays?
NPR1 activator: -5; GC-B act: 1

How did Cc1ccc(-c2[nH]c3ccccc3c2SCCN)cc1 do in these assays?
NPR1 activator: -17; Neddylation inh: 46*; NOD2 RIPK2 PPI: -25; GC-B act: -9; TLR9-MyD88 block: -10; Neddyl conf: inactive

Results for CC1CN(c2ccc([N+](=O)[O-])c(NCCOc3ccccc3)c2)CCN1 (configuration not stated) ?
TLR4-MyD88 BLA: -5; NPR1 activator: 44*; Neddylation inh: -46; NOD2 RIPK2 PPI: 5; GC-B act: 22; TLR9-MyD88 block: 2

Results for CC(=O)C1=C(C)NC(SCSc2ccccc2)=C(C#N)C1c1cccnc1 (configuration not stated) ?
TLR4-MyD88 BLA: -6

From PubChem BioAssay
